Some test systems named below: DU-145 prostate; K-562 leukemia; MALME-3M melanoma; MDA-MB-231 breast; RXF 393 renal; SF-268 CNS; SF-295 CNS; SF-539 CNS; UACC-257 melanoma; M14 melanoma; HCT-15 colon; HT29 colon; SNB-75 CNS; SNB-19 CNS; U251 CNS; PC-3 prostate; SK-MEL-5 melanoma; UACC-62 melanoma; LOX IMVI melanoma; SK-MEL-28 melanoma.
Test in all cases: NCI-60 one-dose screen, 48 h (100 = growth as untreated, 0 = no growth, -100 = all killed)
Details in all cases: 10 µM unless noted

The structures appear in SMILES notation. About 83,000 compounds went through this panel and 20% of them were active in at least one assay; those are over-represented in the sample as a whole.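 Each cell line was grown in a 96-well plate and treated with one concentration of compound for 48 hours. Values below 10 were considered active.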 Values without a mark were called inactive. The source made the active and inactive calls.

As to `CCN1C(=O)N(CC)C2C1NN=c1s/c(=C\c3cccs3)c(=O)n12` (stereo not drawn), the growth was 10.4% with DU-145 prostate; 14.5% in the experiment on K-562 leukemia; 49.1% with MALME-3M melanoma; 7.14% (active) in the experiment on MDA-MB-231 breast; 11.5% in the experiment with RXF 393 renal; 59.3% in the experiment with SF-268 CNS. Also, the growth with SF-295 CNS is 19.3%; in the experiment on SF-539 CNS, -3.34% (active); with UACC-257 melanoma, 74.4%; in the experiment with M14 melanoma, 8.36% (active); in the experiment with HCT-15 colon, 16.5%; with HT29 colon, 60.2%. The growth in the experiment with SNB-75 CNS was 16.6%; in the experiment with SNB-19 CNS, 37%; with U251 CNS, 19.8%; in the experiment with PC-3 prostate, 21.9%; in the experiment with SK-MEL-5 melanoma it was -4.97% (active); in the experiment on UACC-62 melanoma it was 38%. The growth was 23.1% in the experiment on LOX IMVI melanoma and 58.3% in the experiment on SK-MEL-28 melanoma.

Turning to `N#C/C(=C\c1ccc(-c2ccccc2F)o1)c1nc(-c2ccco2)cs1`, the growth is 101% in the experiment with DU-145 prostate; 82.8% in the experiment with K-562 leukemia; 96% in the experiment on MALME-3M melanoma; 85.8% with MDA-MB-231 breast; 109% with RXF 393 renal; 101% in the experiment with SF-268 CNS. Also, the growth with SF-295 CNS was 98.6%; in the experiment on SF-539 CNS, 98.1%; with UACC-257 melanoma, 99.7%; with M14 melanoma, 94.8%; with HCT-15 colon it was 62.1%; in the experiment with HT29 colon it was 95.5%. For the same compound, the growth with SNB-75 CNS was 60.7%; in the experiment on SNB-19 CNS, 95.2%; in the experiment with U251 CNS, 101%; in the experiment with PC-3 prostate, 78.4%; in the experiment with SK-MEL-5 melanoma, 84.7%; in the experiment on UACC-62 melanoma, 83.9%. Moreover, in the experiment on SK-MEL-28 melanoma, the growth is 104%.

Take `COc1cc(CCC[P+](c2ccccc2)(c2ccccc2)c2ccccc2)cc2c1OCO2`: the growth is 48.2% with DU-145 prostate; 21.8% with K-562 leukemia; 14.6% in the experiment on MALME-3M melanoma; 29% in the experiment on MDA-MB-231 breast; 76.3% in the experiment on RXF 393 renal; 26.1% with SF-268 CNS. The growth in the experiment with SF-295 CNS is 68.6%; in the experiment on SF-539 CNS, 43%; in the experiment on UACC-257 melanoma, 17.4%; with M14 melanoma, 30.8%; in the experiment with HCT-15 colon it was 106%; with HT29 colon, 79.3%. Besides, the growth was 12.7% with SNB-75 CNS; 14.9% in the experiment with SNB-19 CNS; 23.9% with U251 CNS; 16.7% with PC-3 prostate; -41.2% (active) with SK-MEL-5 melanoma; -3.87% (active) with UACC-62 melanoma. Moreover, the growth was 32% in the experiment on LOX IMVI melanoma and 27.1% in the experiment on SK-MEL-28 melanoma.

Consider `COc1cc(N=Nc2cc(Cc3ccc(N(C)C)cc3)c(N)cc2N(C)C)c2ncccc2c1`, for which the growth was -48.7% (active) in the experiment on DU-145 prostate; -36.8% (active) with K-562 leukemia; -17.6% (active) in the experiment on MALME-3M melanoma; -45.1% (active) in the experiment on MDA-MB-231 breast; -79.7% (active) in the experiment on RXF 393 renal; 17.3% with SF-268 CNS. Further, the growth in the experiment on SF-295 CNS is 11.8%; with SF-539 CNS, -85.8% (active); in the experiment with UACC-257 melanoma, -33% (active); in the experiment with M14 melanoma, -15.7% (active); in the experiment with HCT-15 colon it was -13.2% (active); in the experiment on HT29 colon, -65.4% (active). Also, the growth in the experiment on SNB-75 CNS is 28.1%; in the experiment on SNB-19 CNS it was 6.94% (active); with U251 CNS, -54.8% (active); in the experiment with PC-3 prostate it was 3.89% (active); in the experiment on SK-MEL-5 melanoma, -13.8% (active); in the experiment with UACC-62 melanoma, -34% (active). In addition, the results for the growth with LOX IMVI melanoma and with SK-MEL-28 melanoma were -83.2% (active) and 15.7%, respectively.

As to `COc1cc(/C=C/C(=O)c2cccc(-n3cc(-c4ccccc4)[nH]c3=O)c2)ccc1O`, the growth is 81.1% in the experiment on DU-145 prostate; 20.9% in the experiment on K-562 leukemia; 90.8% in the experiment on MALME-3M melanoma; 90.3% in the experiment with MDA-MB-231 breast; 20% in the experiment on RXF 393 renal; 66.5% in the experiment on SF-268 CNS. Besides, the growth is 65.7% with SF-295 CNS; 85.7% in the experiment with SF-539 CNS; 68.8% in the experiment on UACC-257 melanoma; 84.7% in the experiment with M14 melanoma; 22.2% in the experiment with HCT-15 colon; 44.5% in the experiment with HT29 colon. Besides, the growth in the experiment on SNB-75 CNS is 46.8%; in the experiment on SNB-19 CNS, 90.5%; with U251 CNS it was 16.6%; with PC-3 prostate, 61.3%; in the experiment with SK-MEL-5 melanoma it was 68.5%; with UACC-62 melanoma it was 69.8%. Moreover, the growth in the experiment on LOX IMVI melanoma is 18.7%; with SK-MEL-28 melanoma it was 70.2%.

With `CCCCCS(=O)(=O)Nc1ccc(C(=O)O)cc1`, the growth in the experiment with DU-145 prostate was 103%; in the experiment with K-562 leukemia, 104%; in the experiment with MALME-3M melanoma, 98.2%; with MDA-MB-231 breast it was 106%; in the experiment on RXF 393 renal, 114%; in the experiment on SF-268 CNS, 101%. Moreover, the growth is 110% in the experiment on SF-295 CNS; 102% with SF-539 CNS; 95% in the experiment on UACC-257 melanoma; 101% in the experiment with M14 melanoma; 109% in the experiment on HCT-15 colon; 97.2% in the experiment on HT29 colon. Besides, the growth in the experiment on SNB-75 CNS is 92.3%; with SNB-19 CNS, 106%; in the experiment on U251 CNS it was 92.8%; in the experiment on PC-3 prostate, 102%; in the experiment with SK-MEL-5 melanoma it was 100%; in the experiment on UACC-62 melanoma, 98.8%. The figures for the growth with LOX IMVI melanoma and in the experiment with SK-MEL-28 melanoma were 99.9% and 111%, respectively.

In the case of `CCn1c(C)nc2cc(C(N)=O)ccc21`, the growth in the experiment with DU-145 prostate is 110%; in the experiment with K-562 leukemia, 102%; in the experiment with MALME-3M melanoma it was 96.4%; in the experiment with MDA-MB-231 breast, 113%; in the experiment on RXF 393 renal it was 93.4%; in the experiment with SF-268 CNS, 104%. In addition, the growth in the experiment with SF-295 CNS is 238%; with SF-539 CNS it was 96.4%; in the experiment with UACC-257 melanoma, 87.9%; in the experiment on M14 melanoma, 95.5%; in the experiment on HCT-15 colon it was 92.8%; in the experiment on HT29 colon it was 98.7%. Moreover, the growth in the experiment with SNB-75 CNS was 90.2%; in the experiment with SNB-19 CNS, 104%; in the experiment on U251 CNS, 95.4%; in the experiment on PC-3 prostate, 101%; in the experiment on SK-MEL-5 melanoma, 112%; in the experiment on UACC-62 melanoma it was 89.2%. Further, the growth is 91.6% with LOX IMVI melanoma and 113% in the experiment on SK-MEL-28 melanoma.

`Cc1nc2ccccc2c(/C=C/c2ccc(Cl)cc2)c1C(=O)/C=C/c1ccc(F)cc1`: the growth with DU-145 prostate was -8.13% (active); with K-562 leukemia, 5.45% (active); in the experiment with MALME-3M melanoma, -6.33% (active); in the experiment with MDA-MB-231 breast it was 1.67% (active); in the experiment with RXF 393 renal, -48.9% (active); in the experiment with SF-268 CNS, 48.6%. Further, the growth was 12.3% with SF-295 CNS; -61.2% (active) with SF-539 CNS; 15% in the experiment with UACC-257 melanoma; 5.81% (active) in the experiment on M14 melanoma; -15.4% (active) in the experiment with HCT-15 colon; 5.82% (active) in the experiment with HT29 colon. Further, the growth with SNB-75 CNS is 51.7%; in the experiment with SNB-19 CNS, -26% (active); in the experiment on U251 CNS, -76.8% (active); with PC-3 prostate, 20.4%; in the experiment on SK-MEL-5 melanoma, 8.11% (active); in the experiment with UACC-62 melanoma, 0.679% (active). The growth in the experiment on SK-MEL-28 melanoma is -27.7% (active).

The values are drawn from PubChem BioAssay (NCI).
